Potency, outcome and activity change, positive = activation data for seven compounds are collected here from PubChem BioAssay (Tox21).

A number with no mark means an inactive call. Inconclusive results are not listed. Calls of active or inactive are those of the source. Unless noted, calls come from the whole dose curve; as a rule, active = well fitted curve in the direction sought with a large enough effect in the repeat runs; inconclusive = weak or mixed curves; inactive = no such curve, though single readings can be large; an effect the other way counts as inactive or inconclusive.

Test [1] concerns the target Luciferin 4-monooxygenase (Photinus pyralis) (UniProt P08659). The test is described as follows: qHTS assay to identify small molecule inhibitors of firefly luciferase (AID 1224835). Note: nearly all actives have a fitted effect of over 25% in size. Note: potency is the fitted concentration of half-maximal effect. The essentials:
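Biochemical qHTS: compounds run as interplate titrations against purified firefly enzyme, with D-luciferin and ATP each at its KM concentration. Light output recorded by CCD imaging.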
A general note: Quantitative high-throughput screening tests each substance at several concentrations.

The nature of test [2]: qHTS assay to identify small molecule agonists of the constitutive androstane receptor (CAR) signaling pathway - cell viability counter screen (AID 1224836). Note: nearly all actives have a fitted effect of over 45% in size. Note: potency is the fitted concentration of half-maximal effect. The method, boiled down:
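Compound titrations (15 concentrations) went onto HepG2-CYP2B6-hCAR cells 4 h after seeding, alongside PK11195 at a final 0.75 uM; a 23 h, 37 C/5% CO2 incubation preceded CellTiter-Fluor viability measurement.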

Test [3] in a line: qHTS assay to identify small molecule antagonists of the constitutive androstane receptor (CAR) signaling pathway - cell viability counter screen (AID 1224837). Note: nearly all actives have a fitted effect of over 45% in size. Note: potency is the fitted concentration of half-maximal effect. The method, boiled down: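 HepG2 cells stably expressing hCAR and a CYP2B6-2.2kb reporter were plated and pre-incubated 4 hr at 37 C/5% CO2, then given compounds at 15 concentrations plus 50 nM CITCO (final). After 23 hr, viability was read by CellTiter-Fluor fluorescence.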

Test [4] has as its target Nuclear receptor subfamily 1 group I member 3 (Homo sapiens) (UniProt Q14994). The test is described as follows: qHTS assay to identify small molecule antagonists of the constitutive androstane receptor (CAR) signaling pathway (AID 1224838). Note: nearly all actives have a fitted effect of over 40% in size. Note: potency is the fitted concentration of half-maximal effect. The essentials: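 HepG2 cells stably co-transfected with hCAR and a CYP2B6-2.2kb luciferase reporter were seeded 4 h before compound addition at 15 concentrations. Cells were stimulated with 50 nM CITCO (final) for 24 h at 37 C; luciferase luminescence was then read.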

Test [5] has the same target. The test is described as follows: qHTS assay to identify small molecule agonists of the constitutive androstane receptor (CAR) signaling pathway (AID 1224839). Note: nearly all actives have a fitted effect of over 15% in size. Note: potency is the fitted concentration of half-maximal effect. The essentials:
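In this screen, CAR-driven CYP2B6 promoter activity is measured by luminescence in HepG2-CYP2B6-hCAR cells after 24 h with test compounds and 0.75 uM PK11195 (final concentration).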

Test [6] can be described thus: qHTS assay to identify small molecule antagonists of the estrogen related receptor signaling pathway with the pleiotropic PPARgamma coactivator (PGC) from Tox21 10K library - cell viability counter screen (AID 1224840; active = well fitted cell-killing curve with a large enough effect in the repeat runs, not every such curve was filed as active; note: nearly all actives have a fitted effect of over 40% in size; note: potency is the fitted concentration of half-maximal effect). The method, boiled down: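 PGC/ERR cells were seeded at 2,000 cells/well and left 6 hours at 37 C/5% CO2 before pin-tool addition of compounds in DMSO. After 17.5 hours at 37 C, CellTiter-Fluor was added and fluorescence read 30 minutes later.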

Test [7] is described as follows: qHTS assay to identify small molecule antagonists of the estrogen related receptor signaling pathway with the pleiotropic PPARgamma coactivator (PGC) from Tox21 10K library (AID 1224841; call rule not given here; note: actives are mostly falling curves and most rising ones were filed inactive; nearly all actives have a fitted effect of over 50% in size). The method, boiled down: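 PGC/ERR reporter cells were seeded at 2,000 cells/well and held 6 hours at 37 C/5% CO2 before pin-tool addition of compounds in DMSO. After 18 hours at 37 C, One-Glo was added and luminescence read after 30 minutes at room temperature.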

Test [8] in a line: qHTS assay to identify small molecule agonists of the estrogen related receptor signaling pathway with the pleiotropic PPARgamma coactivator (PGC) from Tox21 10K library (AID 1224842). Note: nearly all actives have a fitted effect of over 15% in size. The essentials: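 PGC/ERR reporter cell line, 2,000 cells per well, incubated 6 h at 37 C before 23 nL compound in DMSO was added. After 18 h at 37 C, One-Glo luminescence read following 30 min at room temperature.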

Test [9] has as its target Thyrotropin receptor (Homo sapiens) (UniProt P16473). Nature of the test: qHTS assay to identify small molecule agonists of the thyroid stimulating hormone receptor (TSHR) signaling pathway (AID 1224843; calls by dose curve; note: nearly all actives have a fitted effect of over 45% in size). The method, boiled down: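 TSHR-HEK293 cells in agonist mode, 30 min room-temperature step, then cAMP measured by competitive HTRF (cAMP-d2 with anti-cAMP cryptate) after 1 h at room temperature. Tested at 15 concentrations in triplicate.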

Test [10] is described as follows: qHTS assay to identify small molecule agonists of the hypoxia (HIF-1) signaling pathway - cell viability counter screen (AID 1224844; calls by dose curve; note: nearly all actives have a fitted effect of over 50% in size; note: potency is the fitted concentration of half-maximal effect). The essentials: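 HRE-bla ME-180 cells in medium with 0.5% dialyzed FBS were preincubated 5 hrs at 37C, exposed to compounds for 17 hrs, then viability was read as CellTiter-Glo luminescence after 30 min at room temperature, in the reporter wells.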

The nature of test [11]: qHTS assay to identify small molecule agonists of H2AX (AID 1224845; active = well fitted activation curve with a large enough effect in the signal ratio in the repeat runs, not every such curve was filed as active; the % refers to the signal ratio). The essentials:
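Wild-type CHO-K1 cells, plated overnight, exposed 3hr at 37C to 15 concentrations (0.76% DMSO final). Lysed, then HTRF anti-pH2AX (S139) cryptate and anti-H2AX-d2 antibodies, 24 hr room temperature; 665/620 nm emission read.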

Test [12] can be described thus: qHTS assay to identify small molecule agonists of the hypoxia (HIF-1) signaling pathway (AID 1224846; active = well fitted activation curve with a large enough effect in the signal ratio in the repeat runs, not every such curve was filed as active; the % refers to the signal ratio). The essentials: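 HRE-bla ME-180 cells (beta-lactamase reporter under hypoxia response element) were plated at 2,000 cells/well in medium with 0.5% dialyzed FBS, rested 5 hrs, then given compounds in DMSO for 17 hrs at 37C, 5% CO2. Reporter induction was read with CCF4-AM FRET substrate.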

The nature of test [13]: qHTS assay to identify small molecule agonists of H2AX - cell viability counter screen (AID 1224847; calls by dose curve; note: top concentration of the series differs between compounds; nearly all actives have a fitted effect of over 30% in size). The method, boiled down: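 Read-out: CellTiter-Glo luminescence, 30 min RT. Cells: wild-type CHO-K1, 1000/well, 10% FBS, plated overnight at 37C. Treatment: 15 concentrations, 3 hr, 37C, 0.76% DMSO.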
The nature of test [14]: qHTS assay to identify small molecule antagonists of the estrogen related receptor (ERR) signaling pathway from Tox21 library (AID 1224848). Note: nearly all actives have a fitted effect of over 50% in size. Note: potency is the fitted concentration of half-maximal effect. The essentials: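 ERR reporter cell line (from NTP) seeded 2,000 cells/well, rested 6 h at 37 C/5% CO2, then pin-dosed with compounds in DMSO. After 18 h at 37 C, ONE-Glo added; luminescence read after 30 min at room temperature.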

Test [15] can be described thus: qHTS assay to identify small molecule agonists of the estrogen related receptor (ERR) signaling pathway from Tox21 library (AID 1224849; calls by dose curve; note: nearly all actives have a fitted effect of over 15% in size). As to conditions: ERR reporter cell line, ONE-Glo luciferase, 18 h; at 92.4 µM (top of the series) unless noted. The essentials:
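ERR reporter cell line (NTP) seeded, rested 6 h at 37 C/5% CO2, then pinned with Tox21 compounds in DMSO. After 18 h at 37 C, ONE-Glo luciferase luminescence was read following 30 min at room temperature.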

A short description of test [16]: qHTS RealTime-Glo MT Cell Viability Assay in HepG2 cells - 24 hour (AID 1224867). Note: nearly all actives have a fitted effect of over 50% in size. The method, boiled down:
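Luminescence read-out: viable HepG2 cells reduce a prosubstrate to a NanoLuc substrate, giving a signal proportional to live cell number. Reads taken at 0, 8, 16, 24, 32 and 40 h of compound exposure at 37 C.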

The nature of test [17]: A CellTox Green Cytotoxicity Assay to monitor cytotoxicity in HEK293 cells - 0 hour (AID 1224869). Note: nearly all actives have a fitted effect of over 50% in size. The method, boiled down: (§1)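 HEK293 cells premixed with CellTox Green dye were seeded at 600 cells/well and left 5 h at 37 C/5% CO2 before pin transfer of 23 nL compound in DMSO. Fluorescence from dye bound to dead-cell DNA was read during 40 h treatment.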
Test [18] is described as follows: qHTS RealTime-Glo MT Cell Viability Assay in HepG2 cells - 40 hour (AID 1224870). Note: nearly all actives have a fitted effect of over 50% in size. The essentials: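 HepG2 cells (600/well) mixed with RealTime-Glo MT reagent, settled 5 h at 37 C/5% CO2 before compound addition. Nonlytic NanoLuc luminescence from viable-cell prosubstrate reduction read repeatedly during 40 h treatment at 37 C.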
The nature of test [19]: A CellTox Green Cytotoxicity Assay to monitor cytotoxicity in HEK293 cells - 40 hour (AID 1224871). Note: nearly all actives have a fitted effect of over 45% in size. The essentials: as §1
Test [20] can be described thus: qHTS RealTime-Glo MT Cell Viability Assay in HEK293 cells - 32 hour (AID 1224868). The essentials:
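Nonlytic real-time viability readout: viable cells convert prosubstrate to NanoLuc substrate, giving luminescence proportional to live cell number. HEK293, 600 cells/well, compound added after 5 h, continuous culture at 37 C.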
% is set by controls: 0 for no effect and ±100 for the full control effect.

Sequence of Nuclear receptor subfamily 1 group I member 3 (Homo sapiens) (Q14994 whole entry, looked up): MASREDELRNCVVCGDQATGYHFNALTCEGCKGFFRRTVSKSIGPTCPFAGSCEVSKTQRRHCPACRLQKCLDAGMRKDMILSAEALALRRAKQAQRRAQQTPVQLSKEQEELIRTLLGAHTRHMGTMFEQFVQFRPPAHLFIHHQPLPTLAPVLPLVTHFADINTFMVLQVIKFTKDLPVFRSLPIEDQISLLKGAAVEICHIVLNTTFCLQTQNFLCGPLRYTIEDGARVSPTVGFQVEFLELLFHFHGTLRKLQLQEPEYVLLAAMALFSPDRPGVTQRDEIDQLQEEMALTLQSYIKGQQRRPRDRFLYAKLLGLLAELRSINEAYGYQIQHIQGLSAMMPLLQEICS
Sequence of Thyrotropin receptor (Homo sapiens) (P16473 whole entry, looked up): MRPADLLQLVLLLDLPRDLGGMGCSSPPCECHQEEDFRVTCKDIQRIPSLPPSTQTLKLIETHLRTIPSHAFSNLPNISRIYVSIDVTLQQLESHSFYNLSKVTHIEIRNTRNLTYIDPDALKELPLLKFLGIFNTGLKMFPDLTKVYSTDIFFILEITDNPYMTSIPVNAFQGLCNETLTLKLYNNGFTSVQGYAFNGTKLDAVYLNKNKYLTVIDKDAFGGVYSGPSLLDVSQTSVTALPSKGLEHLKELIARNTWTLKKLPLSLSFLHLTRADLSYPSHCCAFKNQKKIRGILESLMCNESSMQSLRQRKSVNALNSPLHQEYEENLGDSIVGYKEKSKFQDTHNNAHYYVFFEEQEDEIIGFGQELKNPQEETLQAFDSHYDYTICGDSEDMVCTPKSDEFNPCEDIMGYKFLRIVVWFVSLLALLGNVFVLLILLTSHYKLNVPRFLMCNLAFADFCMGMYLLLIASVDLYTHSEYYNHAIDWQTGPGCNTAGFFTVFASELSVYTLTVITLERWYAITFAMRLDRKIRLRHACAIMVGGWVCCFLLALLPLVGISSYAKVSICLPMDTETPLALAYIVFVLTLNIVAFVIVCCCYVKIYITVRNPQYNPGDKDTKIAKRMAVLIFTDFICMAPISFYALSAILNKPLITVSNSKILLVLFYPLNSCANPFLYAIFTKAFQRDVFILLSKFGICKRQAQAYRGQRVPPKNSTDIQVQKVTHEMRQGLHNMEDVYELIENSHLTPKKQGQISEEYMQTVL
Sequence of Luciferin 4-monooxygenase (Photinus pyralis) (P08659 whole entry, looked up): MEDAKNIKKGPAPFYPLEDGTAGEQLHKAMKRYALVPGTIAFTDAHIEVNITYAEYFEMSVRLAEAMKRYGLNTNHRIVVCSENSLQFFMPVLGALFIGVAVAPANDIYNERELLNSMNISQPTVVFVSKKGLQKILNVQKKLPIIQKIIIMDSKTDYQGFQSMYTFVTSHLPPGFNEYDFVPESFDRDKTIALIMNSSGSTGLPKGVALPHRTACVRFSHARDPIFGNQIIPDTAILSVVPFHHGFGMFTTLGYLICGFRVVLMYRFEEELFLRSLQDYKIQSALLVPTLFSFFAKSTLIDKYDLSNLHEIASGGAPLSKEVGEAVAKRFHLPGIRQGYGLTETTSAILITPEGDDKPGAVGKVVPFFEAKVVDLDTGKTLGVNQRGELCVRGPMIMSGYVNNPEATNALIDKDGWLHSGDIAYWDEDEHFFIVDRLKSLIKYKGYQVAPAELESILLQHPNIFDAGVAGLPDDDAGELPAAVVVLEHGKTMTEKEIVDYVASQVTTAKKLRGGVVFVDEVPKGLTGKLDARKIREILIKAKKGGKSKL

On to `[As]#[In]`, for which the Potency entry in test [1], in test [2], in test [3], in test [4], in test [5] and in test [6] was “inactive” each time. For the same compound, the Potency entry in test [7], in test [9], in [10], in test [11], in test [13] and in test [14] was “inactive” each time. Further, the Potency entry in test [16], in [17], in test [18] and in [19] was “inactive” in each case. In addition, the call in test [8] and in test [12] was inactive. For the same compound, the activity change, positive = activation in [15] is 0.493%.
On to `O=CNC(N1CCN(C(NC=O)C(Cl)(Cl)Cl)CC1)C(Cl)(Cl)Cl` (stereo not drawn), for which the Potency entry in test [1], in test [2], in [3], in [4], in [5] and in test [6] was “inactive” each time. Moreover, the Potency result in test [7], in test [9], in test [10], in test [11], in test [13] and in test [14] was “inactive” in each case. In addition, the Potency result in [16], in [20], in [17] and in test [18] was “inactive” throughout. In addition, the compound was called inactive in [8] and in [12]. Further, in test [15], the activity change, positive = activation is 2.23%.
Consider `Cc1cc(C)nc(Nc2ccccc2)n1`, for which the Potency entry in [1], in test [2], in [3], in [4], in test [6] and in test [7] was “inactive” each time. Also, the Potency result in test [9], in test [10], in test [11], in test [13], in [14] and in test [16] was “inactive” in each case. The Potency entry in test [20], in [17], in test [18] and in [19] was “inactive” in each case. For the same compound, in test [5], the Potency was 61.1 µM (active). Moreover, the call in test [8] and in [12] was inactive.
As for `COC(=O)c1ccccc1S(=O)(=O)NC(=O)N(C)c1nc(C)nc(OC)n1`, the Potency result in test [1], in test [2], in test [3], in [4], in test [5] and in test [6] was “inactive” throughout. Moreover, the Potency entry in test [10], in test [11], in test [13], in test [14], in test [16] and in test [17] was “inactive” throughout. Besides, the Potency entry in [18] and in test [19] was “inactive” each time. Also, the compound was called inactive in [8] and in test [12]. Further, the activity change, positive = activation in test [15] was 6.39%.
Take `CC(=O)Nc1cc([As](=O)(O)O)ccc1O`: the Potency entry in test [1], in test [2], in test [3], in test [4], in test [5] and in [6] was “inactive” throughout. Also, the Potency result in [7], in [9], in test [10], in [11], in [13] and in test [14] was “inactive” each time. Also, the Potency result in [16], in test [20], in [17] and in test [18] was “inactive” in each case. Also, the outcome in test [8] and in test [12] was inactive. In addition, the activity change, positive = activation in [15] was -16.7% [at 42.5 µM].
On to `COc1cc(C[C@@H](C)N)c(OC)cc1C`, for which the Potency entry in [1], in test [2], in test [3], in [4], in test [5] and in [6] was “inactive” throughout. In addition, the Potency entry in [7], in test [9], in test [10], in test [11], in [13] and in [14] was “inactive” each time. Moreover, the Potency entry in test [16], in [17], in test [18] and in test [19] was “inactive” each time. The outcome in test [8] and in [12] was inactive. Further, in test [15], the activity change, positive = activation was -3.22%.
As for `COc1cccc2c1cc([N+](=O)[O-])c1c(C(=O)O)cc3c(c12)OCO3`, the Potency in test [1] is 71 µM (active); in test [2] it was 27.3 µM (active); in [3], 27.3 µM (active); in test [4], 12.2 µM (active); in test [6] it was 30.6 µM (active); in test [10], 54.9 µM (active). Besides, the Potency in test [14] is 4.86 µM (active). For the same compound, the Potency result in [5], in test [7], in test [9], in test [13], in [16] and in test [17] was “inactive” each time. In [18], the Potency entry was “inactive”. Moreover, the call in test [8] was inactive. For the same compound, the activity change, positive = activation in [15] is -37.1%.
